# Screening data: PubChem, National Center for Advancing Translational Sciences (NCATS)
# Marburg entry inh – qHTS for inhibitors of binding or entry into cells for Marburg Virus. 1.8% of 300,000 active. Potency, µM (highest dose often 37.8 µM), without a hit: at the highest dose activity change, negative = inhibition, hits mostly inhibitors. AID 540276, 2011. Marburg virus pseudotyped entry inhibition, cell reporter; calls by dose curve; tested in HEK293 cells; further: potency means the concentration at half of the fitted maximal effect
# HCMV antiviral – qHTS Assay for inhibitors of the human cytomegalovirus (HCMV). AID 1259415, 2018. activity change, negative = inhibition, % at 57.5 µM. HFF cells, HCMV-luciferase reporter, 72 h; stronger effect = lower value. 4.5% of 410,000 active; in the data active means activity change below about -60%; inconclusive means no clear call, values can overlap the other calls; inactive means above about -39%
#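 Luciferase read-out from HCMV-luciferase-infected HFFs (MOI 1 PFU/cell) 72 h post infection at 37C; compounds added after 16 h cell attachment; activity normalized between buffer-only basal and Salinomycin (10uM) inhibitor controls.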
# Giardia FBPA inh – qHTS Assay for Inhibitors of Fructose-1,6-bisphosphate Aldolase from Giardia Lamblia; purified Giardia FBPA; Potency, µM (highest dose often 59.6 µM), without a hit: at the top dose activity, negative = inhibition, actives largely listed as inhibitors; 0.71% of 290,000 active; further: potency means the concentration at half of the fitted maximal effect; nearly all actives have a fitted effect of over 55% in size
# Target sequence (A8B2U2 whole entry, looked up): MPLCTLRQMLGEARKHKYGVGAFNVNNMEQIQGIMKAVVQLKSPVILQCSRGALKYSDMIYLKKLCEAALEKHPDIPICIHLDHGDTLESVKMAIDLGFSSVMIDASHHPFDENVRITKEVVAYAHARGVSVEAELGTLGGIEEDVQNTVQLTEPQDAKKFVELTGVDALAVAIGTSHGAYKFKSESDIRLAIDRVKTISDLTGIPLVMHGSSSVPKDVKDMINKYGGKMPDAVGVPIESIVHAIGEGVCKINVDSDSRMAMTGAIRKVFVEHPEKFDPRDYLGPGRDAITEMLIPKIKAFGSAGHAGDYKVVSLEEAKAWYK
#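 40 nM FBPA preincubated 10 min at RT with compound (up to 57.5 uM final), then substrate plus GAPDH/TPI/NAD/arsenate coupling and diaphorase/resazurin added. Fluorescence read after 20 min at RT, 525/598 nm.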
# FMDV antiviral – High Throughput Screening for Foot and Mouth Disease Virus Antivirals; 1.2% of 410,000 active; FMDV antiviral cell-based qHTS; AID 1159524, 2015; Potency, µM (titrated, usually from 57.9 µM), for the others: at the highest dose activity change, negative = inhibition, most hits filed as inhibitors; calls by dose curve; tested in HEK293T cells; further: read-out not given here; potency means the concentration at half of the fitted maximal effect; nearly all actives have a fitted effect of over 45% in size
# Lassa entry inh – qHTS for Inhibitors of binding or entry into cells for Lassa Virus; Lassa virus pseudotype entry inhibition, cell reporter; 1.2% of 300,000 active; Potency, µM (top dose mostly 37.9 µM), without a hit: at the top dose activity change, negative = inhibition, usual class: inhibitors; calls by dose curve; tested in HEK293 cells; further: potency means the concentration at half of the fitted maximal effect; nearly all actives have a fitted effect of over 50% in size
# HCV inhibitor – qHTS Assay for Inhibitors of Hepatitis C Virus (HCV). Potency, µM (doses to about 41.8 µM), for inactives: at the highest dose activity change, negative = inhibition, usual class: inhibitors. 3.4% of 340,000 active. Huh7.5.1 HCVcc-Cre infection, luciferase reporter, 44 h; further: potency means the concentration at half of the fitted maximal effect
#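 A cell-based infection assay in which seeded cells (1,000 per well) receive test compound after 4 h, are inoculated with HCVcc-Cre at approximately 0.5 moi, and are incubated 44 h before luminescence detection.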
# * hit, by the source's call; ? = inconclusive; nt = not tested or not shown; ! = repeats disagree; [ ] = remark or other dose. Rows were chosen to be rich in hits. Some 8.3% of all compounds tested hit in one or more screens of this group. Unless noted, the call rests on the fitted dose curve; in most records, active means well fitted curve in the direction sought with a large enough effect; inconclusive means small, poorly fitted or top-dose-only effect, or another doubt; inactive means no such curve, though single readings can be large; an effect the other way counts as inactive or inconclusive. On the % scale 0 is the no-effect control and ±100 the full control effect.
SMILES,Marburg entry inh,HCMV antiviral,Giardia FBPA inh,FMDV antiviral,Lassa entry inh,HCV inhibitor
Cc1ccccc1NC(=O)c1ccc([N+](=O)[O-])o1,?,-13.3,-9.2%,-29.5%,-17.5%,?
CCCC[C@H]1C[C@@H]1[C@@H]1N(C(C)=O)[C@H](c2cccc(OC)c2)CC12CC2,nt,nt,-2.7%,nt,nt,nt
CC(C)C1CC(CCNCc2ccc3c(c2)OCO3)(c2ccccc2)CCO1 (centres undefined),10µM*,-29.5,-7.0%,20.3%,?,-16.3%
S=c1[nH]nc(COc2ccccc2)n1/N=C/c1c(Cl)cccc1Cl,nt,-103.1*,19.8%,-18.9%,nt,8.5%
Cc1ccc(NC(=O)c2cc(-c3ccc(C)o3)nc3ccccc23)cc1,-20.1%,18.3,-3.6%,nt,12.7%,-8.6%
COc1ccc(NC(=O)N(Cc2cc3cc(C)ccc3[nH]c2=O)CC2CCCO2)cc1 (centres undefined),nt,6.4,-2.1%,-20.7%,nt,?
CCCn1c(C)cc(=O)c2cc(NC(=O)c3cnccn3)ccc21,-19.8%,-4.4,0.2%,-9.0%,-8.3%,2.24µM*
CCCCOc1ccc(CN2CCCCC2)cc1,?,-11.6,-2.0%,nt,11.1%,17.5%
COc1cccc(-n2nnnc2S(C)(=O)=O)c1,?,nt,1.3%,?,8.91µM*,?
Cc1ccc2c(c1)N(C(=O)CCC(=O)NCc1cccc(F)c1)CC(C)O2 (centres undefined),-14.6%[46.1 µM],-7.1,nt,-10.9%,19.1%[46.1 µM],nt
COc1ncc2nc(-c3ccc(Cl)cc3)c(=O)n(Cc3cccs3)c2n1,nt,nt,6.1%,-19.7%,nt,nt
Cc1oc(-c2ccc(C(=O)NCc3cccc(F)c3)cc2)nc1COc1ccccc1,nt,-14.8,nt,0.0%,26.0%[46.1 µM],nt
CC1=NN(c2ccc(C(=O)O)c(N)c2)C(=O)C1,11.6%[46.1 µM],-20.1,7.06µM*,37.2%,6.6%,21.5%
COc1ccccc1-n1c(Cc2cccc3ccccc23)nnc1SCC(=O)O,nt,26.2,nt,nt,nt,nt
CC(C)CCCC(C)NC(=O)c1cc(S(=O)(=O)N2CCCCC2)ccc1N1CCOCC1 (centres undefined),nt,-6.1,nt,-20.8%,nt,11.2µM*
CN(C)C(=O)OC1=C(c2ccccc2)Sc2ccccc2-n2cccc21,nt,nt,nt,-11.3%,nt,nt
Cc1nc2ccn(Cc3ccco3)c(=O)c2cc1C(=O)NCc1ccc(F)cc1,nt,5.4,nt,-8.9%,?,nt
CCOC(=S)SCc1cn2ccc(C)cc2n1,-1.3%,-65.0*,?,-0.9%,22.2%,5.4%
Cc1cn2c(=O)c(S(=O)(=O)NCc3ccccc3Cl)c(C)nc2s1,nt,12.2,nt,17.9%,6.6%[46.1 µM],nt
CC1=CC(=NOS(=O)(=O)c2ccc(C)cc2)CC(C)(C)C1,nt,7.8,nt,-27.0%,nt,nt
CC(C)C[C@H]1CN([C@@H](Cc2ccccc2)CN2CCC[C@H]2CN2C(=O)C(=O)NC[C@@H]2Cc2ccc(O)cc2)C(=O)C(=O)N1CC1CCCCCC1,nt,-86.9*,nt,3.1%,nt,nt
COc1ccc(C(O)(C2CCCCC2)C(CN2CCOCC2)c2ccccc2)cc1 (centres undefined),nt,-60.6*,-23.1%,-10.0%,nt,-20.2%
CCC1CN(C(=O)Nc2cc(C)ccc2OC)c2cc(Cl)ccc2O1 (centres undefined),nt,-61.4*,nt,-19.6%,0.4%[46.1 µM],nt
CCn1c(NCc2c[nH]c3ccccc23)nc2ccccc21,11.2µM*,44.3,nt,25.5%,-9.0%,-25.4%
CN(C)c1ccc(Sc2ccc3nc(N)nc(N)c3c2)cc1,nt,-92.1*,nt,-29.8%,nt,nt
SMILES,Marburg entry inh,HCMV antiviral,Giardia FBPA inh,FMDV antiviral,Lassa entry inh,HCV inhibitor
CC(=O)Nc1nc(-c2ccc3c(c2)CC(C)N3C(=O)C2CC2)c(C)s1 (centres undefined),-16.0%[46.1 µM],-100.2*,-19.8%,0.0%,5.8%,?
N#Cc1ccc(/C=C/C(=O)c2cccnc2)cc1,?,8.6,-6.3%,39.8µM*,?,?
On1c2c(c3c4nonc4ccc31)CCCC2,nt,nt,5.61µM*,nt,nt,?
CC1(C)CCC2(C(=O)O)CC[C@]3(C)C(=CCC4[C@]5(C)CCC(O)C(C)(C)C5C(O)C[C@]43C)C2C1 (some centres undefined),nt,nt,7.8%,-9.1%,nt,nt
CCCn1cc(SCC(=O)Nc2ccc3c(c2)OCO3)c2ccccc21,nt,-65.5*,-3.0%,-9.2%,nt,14.1µM*
O=C(COC(=O)c1cc(S(=O)(=O)N2CCCCC2)ccc1N1CCOCC1)c1ccc(Cl)cc1,?,9.0,nt,12.4%,?,?
NS(=O)(=O)c1ccc(N=Cc2c(O)[nH]c3ccc4ncsc4c23)cc1,nt,nt,nt,nt,7.05µM*,nt
CCOc1ccc(-n2nc3ccc(NC(=O)c4ccc5c(c4)OCCO5)cc3n2)cc1,?,-70.6*,1.1%,nt,?,6.31µM*
C[C@H](CCC(=O)O)[C@H]1CC[C@@H]2[C@H]3CC[C@H]4C[C@@H](O)CC[C@@]4(C)[C@H]3CC[C@]21C,nt,nt,15.6%[21.7 µM],nt,nt,nt
O=C(Nc1ccc2nn(-c3ccccc3)nc2c1)c1cc2ccccc2o1,nt,4.3,nt,-13.9%,-8.3%[46.1 µM],nt
COc1ccc(-c2cc(-c3c(O)c(OC)c4occc4c3OC)[nH]n2)cc1OC,-18.5%,20.4,-4.8%,nt,-34.4%,11.2µM*
O=C(NC(=S)N1CCOCC1)C12CC3CCC(CC(C3)C1)C2,14.8%,-17.3,-7.0%,-14.3%,0.1%,33.8%
COc1ccccc1C1CN(Cc2cccnc2)Cc2ccccc2O1 (centres undefined),nt,nt,nt,-10.2%,nt,nt
NC(=O)c1cc(N)ccc1N1CCCCC1,12.8%[46.1 µM],-60.6*,4.4%,11.8%,-5.3%,11.4%
COc1ccc(-c2nnc3n2N=C(c2cc(OC)ccc2OC)CS3)c(OC)c1,nt,nt,2.7%,nt,nt,nt
CCC(C)(C)C1CCc2c(sc(N)c2C(N)=O)C1 (centres undefined),?,-76.0*,-19.7%,?,?,?
CCOc1ccc(C(CC(=O)O)NC(=O)C(c2ccccc2)c2ccccc2)cc1OC (centres undefined),nt,-27.7,nt,-2.5%,nt,9.2%
Fc1ccccc1CNc1nc(NCC2CC2)nc2ccsc12,nt,-86.7*,nt,-39.4%,nt,nt
Cc1ccc(OCC(=O)c2c(N)n(C)c(=O)n(C)c2=O)c([N+](=O)[O-])n1,nt,-8.8,nt,-10.5%,nt,-5.1%
CCOc1ccc(-c2cc(C(=O)NCCCn3ccnc3)c3cc(Br)ccc3n2)cc1,?,-76.6*,nt,?,?,10µM*
O=C(CS(=O)c1cccc(C(F)(F)F)c1)Nc1ccccc1Cl (centres undefined),-26.9%,-6.2,-4.0%,-1.5%,5.5%,3.7%
